From PMC5540273 (PLoS ONE, 2017) come the findings set out here.
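Note: KINOMEscan kinase panel screen.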

For this assay, the system named is T1, CDK11.
T1 construct: gene CDK19
The note with it: concentration: 1 μM, replicates: in singlicate; n = 1.
As for `Cc1nccc(-c2c(-c3ccc(F)cc3)ncn2CCCN2CCOCC2)n1.Cl` [SB-282975], the “%Inh” value is 11%.

Regarding `O=C1NC(=O)C(c2ccc(Cl)cc2)=C1Nc1cccc(Cl)c1` [SB-317651], the “%Inh” value stood at 6%. To `Cc1ccc(NC(=O)Nc2ccccc2)cc1-c1ccc(C(=O)Nc2ccncc2)cc1` [GSK1398471] belongs 11%; to `O=C(Nc1n[nH]c2nc(-c3cccs3)c(Br)cc12)C1CCCC1` [SB-743341], 0%; to `COC(=O)C(NC(=O)NC1CCN(c2ccnc(Nc3ccc(F)cc3)n2)C1)c1ccccc1` (centres unmarked) [GSK1379712], 54%. The same measure for `CC(=O)c1cccc(NC(=O)NC2CCN(c3ccnc(Nc4ccc(F)cc4)n3)C2)c1` (centres unmarked) [GSK1379710]: 80%; for `CCc1ccc(-c2ccc3c(c2)-c2n[nH]cc2S(=O)(=O)N3C)cc1`: 7%. Consider `O=C(Nc1n[nH]c2nc(-c3cccs3)c(Br)cc12)C1CC1` [SB-735297], for which the “%Inh” value came out at 0%. `COC(=O)C(Cc1ccccc1)NC(=O)NC1CCN(c2ccnc(Nc3ccc(F)cc3)n2)C1` (centres unmarked) [GSK1379714]: the “%Inh” value is 48%. To `CC(C)c1ccc(O)cc1Nc1ccnc2ccc(C(F)(F)F)cc12` [GW482059] belongs 0%; to `Cc1ccc(NC(=O)c2ccc(Cl)cc2)cc1-c1ccc(C(=O)Nc2ccncc2)cc1` [GSK1398467], 2%; to `CC(C)c1cc(-c2ccc3c(N)n[nH]c3c2)nc(N)n1` [GSK2250882], 0%. To `Cn1cnc2c(N)ncnc21` [SKF-97623] belongs 0%. For `COc1ccc(Nc2nccc(N3CCC(NC(=O)C(C)c4ccc(Cl)cc4)C3)n2)cc1` (centres unmarked) [GSK1379735], the “%Inh” value came to 21%.
